# Assay outcomes as filed in PubChem.
# Rows were chosen to be rich in hits. Some 19% of all compounds tested hit in one or more screens of this group.
# HT1080NT lethal: kills 2HG-producing HT-1080-NT fibrosarcoma cells | Potency, µM (doses to about 46.1 µM), without a hit: top-dose activity, negative = less viability, most hits filed as cytotoxic | 360,000 compounds, 1.6% hits | HT-1080-NT fibrosarcoma viability, CellTiter-Glo ATP luminescence, 48 h;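 note: NT is the 2HG producing partner of a matched IDH1 knockdown line; potency is the fitted concentration of half-maximal effect; 0% = DMSO-treated cells and -100% = media-only wells without cells; nearly all actives have a fitted effect of over 55% in size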
#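 Viability of the 2HG-overproducing fibrosarcoma line after 48 hours of compound exposure at 37 degrees C was determined by luminescence with CellTiter-Glo, and concentration-effect curves were then fitted and categorized.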
# DT40 TDP1 CPT: growth inhibition of DT40 Tdp1-/-;hTDP1 cells with camptothecin (screen for TDP1 inhibitors). 420,000 compounds, 12% hits. chicken DT40 Tdp1-/-;hTDP1 cells + 20 nM CPT, ATP luminescence, 48 h. Potency, µM (series often up to 46.2 µM), inactives show at the highest dose activity change, negative = growth inhibition, hits mostly inhibitors; note: potency is the fitted concentration of half-maximal effect; nearly all actives have a fitted effect of over 55% in size
#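 Cell growth measured by CellTiter-Glo luminescence after a minimum 48 h, 37 C compound exposure with 20 nM CPT in Tdp1-knockout DT40 cells stably expressing hTDP1, seeded 400/well; qHTS titration format.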
# IL1B secr inh: inflammasome signaling inhibition, IL-1 beta readout | THP-1 LPS/ATP IL-1B secretion, AlphaLISA, 16 h; active compounds read low | activity change, % at 57.5 µM | 360,000 compounds, 4.7% hits; in the data active = activity change below about -50%; inconclusive = mostly about -30% to -49%
#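 THP-1 cells pretreated 1 hr with compounds (up to 57.5 uM final), then stimulated with LPS (250 ng/mL final) plus ATP (1.25 mM final); secreted IL-1B measured by AlphaLISA after 16 hr, decreased signal indicating inhibition.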
# HT1080 IDH1KD tx: HT-1080 IDH1 knockdown cell toxicity (counter line); HT-1080 IDH1 knockdown viability, ATP luminescence, 48 h; Potency, µM (top dose mostly 46.1 µM), for inactives: at the highest dose activity, negative = toxicity, usual class: cytotoxic; 360,000 compounds, 2% hits; AID 686971;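 note: potency is the fitted concentration of half-maximal effect; 0% = DMSO wells and -100% = cell-free medium wells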
#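 Using the IDH1-knockdown HT-1080 line run in the same batch and compound series as the NT line, viability after 48 h at 37 °C was determined by CellTiter-Glo luminescence and expressed as % activity.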
# TDP1 cell noCPT: qHTS for Inhibitors of human tyrosyl-DNA phosphodiesterase 1 (TDP1): qHTS in cells in absence of CPT. DT40 Tdp1-/- hTDP1 cells, no CPT, ATP luminescence, 48 h. 420,000 compounds, 15% hits. AID 686978, 2013. Potency, µM (highest dose often 46.2 µM), without a hit: top-dose activity change, negative = growth inhibition, most hits filed as inhibitors; note: potency is the fitted concentration of half-maximal effect; nearly all actives have a fitted effect of over 55% in size
#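 Readout: luminescence from CellTiter-Glo after 30 min in the dark at RT. Cells: DT40 Tdp1-/- with stable hTDP1, 400/well. Exposure: compounds alone, ≥48 hr, 37 °C.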
# Starred values were filed as active, the others as inactive; ? = inconclusive; . = no result given; ! = a repeat was not active. Unless noted, calls come from the whole dose curve; as a rule, active = well fitted curve in the direction sought with a large enough effect; inconclusive = small, poorly fitted or top-dose-only effect, or another doubt; inactive = no such curve, though single readings can be large; an effect the other way counts as inactive or inconclusive. Unless noted, % is set by controls: 0 for no effect and ±100 for the full control effect.
SMILES,HT1080NT lethal,DT40 TDP1 CPT,IL1B secr inh,HT1080 IDH1KD tx,TDP1 cell noCPT
CCOC(=O)c1cc2c(=O)n3cccc(C)c3nc2n(Cc2ccco2)c1=NC(=O)c1ccccc1,4%,29µM*,15,9%,?
O=C(Nc1nc2ccc(F)cc2s1)c1nc(S(=O)(=O)Cc2ccccc2F)ncc1Cl,.,3.3µM*,.,.,2.6µM*
Clc1ccccc1-c1nnc2sc(-c3ccc4c(c3)OCO4)nn12,?,16µM*,-13,?,?
Cc1sc2ncnc(NC3CCN(Cc4ccccc4)CC3)c2c1C,?,2.6µM*,?,?,3.7µM*
CN(C(=O)COC(=O)c1ccc(S(=O)(=O)N2CCCCCC2)cc1)c1ccccc1,1%,-5%,53,7%,-16%
CCn1c(CC(=O)Nc2ccc(F)cc2)nnc1SCC(=O)N1CCOCC1,-3%,0%,3,5%,-2%
COc1cc(Cc2nccc3cc(OC)c(OC)cc23)c(S(=O)(=O)O)cc1OC,5%,-2%,-6,20%,-6%
COCC(=O)N/N=C/c1c(C)[nH]n(-c2ccccc2)c1=O,-4%,18µM*,-9,-19%,16µM*
O=C(O)CCC(=O)NNc1nc2ccccc2nc1-c1ccccc1,7%,8%,5,10%,1%
O=S(=O)(NCCCCCNS(=O)(=O)c1ccc(F)cc1)c1ccc(F)cc1,-22%,11µM*,10,-18%,13µM*
C=CCOc1nc2c(c(=O)n(C)c(=O)n2C)n1Cc1ccc(Cl)cc1,3%,16µM*,-12,18%,15µM*
CCCC(=O)OCCNc1cc(Sc2nc3ccccc3[nH]2)c2nonc2c1[N+](=O)[O-],21µM*,2.3µM*,-104*,?,3.3µM*
COc1ccc(C(=O)NC(C)CCc2ccccc2)cc1 (configuration not stated),10%,-6%,-1,14%,-10%
COc1cc(/C=C/C(=O)c2ccc(C)cc2)ccc1OCC#N,?,?,-114*,21µM*,?
O=C(NCCCN1CCOCC1)c1cccnc1SCc1ccccc1Cl,13%,9%,-1,0%,-20%
CCOc1ccc(CN=C(N)N=C(N)N)cc1Cl,-29%,12µM*,-21,-23%,5.8µM*
COc1cc(C2CC(=O)c3c([nH]c(C(=O)OC4CCCC4)c3C)C2)cc(OC)c1OC (configuration not stated),.,1.6µM*,.,.,1.8µM*
Cc1ccnc(NC(=O)CCC(=O)N(Cc2ccco2)C(C(=O)NC(C)C)c2ccc(F)cc2)c1 (configuration not stated),-6%,8%,8,-2%,-27%
Cc1ccc(C(=O)Nc2ccccn2)cc1S(=O)(=O)N1CCOCC1,0%,1%,7,1%,6%
Cc1ccc(OCC(=O)c2cc(C)c(C)cc2C)c([N+](=O)[O-])n1,?,3.7µM*,36,?,8.2µM*
Cc1ccc(C(C)C)c(OCC(=O)NNC(=O)Cc2ccc(S(=O)(=O)N3CCOCC3)s2)c1,0%,6%,18,-12%,-2%
O=C(Nc1ccc(CN2CCCCC2)cc1)c1cccc(Br)c1,-18%,?,-55*,-28%,?
CCCCn1cc(S(=O)(=O)c2cc(C)ccc2C)c(=O)c2cc(F)c(N3CCC(C)CC3)cc21,.,?,.,.,9%
Cc1c(O)ccc(/C(Cc2ccc3ccccc3n2)=N\N)c1O,-16%,7.3µM*,0,?,10µM*
O=C1N/C(=N/N=C/c2ccc(O)cc2)SC1Cc1ccccc1 (configuration not stated),-12%,-32%,36,12%,-11%
SMILES,HT1080NT lethal,DT40 TDP1 CPT,IL1B secr inh,HT1080 IDH1KD tx,TDP1 cell noCPT
O=C(NCc1ccccc1)C(c1cccc2ccccc12)n1c(=O)c(-c2ccco2)nc2ccccc21 (configuration not stated),-3%,?,-5,-2%,?
COc1ccccc1C(=O)Nc1cc(-c2ccc(C)cc2)no1,-10%,?,?,-9%,13µM*!
Cn1c(=O)c2c(n3ncnc13)NC(=O)CC2c1cccc(F)c1 (configuration not stated),.,4%,.,.,-3%
C=C(C)CSc1nc2nc(C)cc(C)n2n1,4%,-23%,28,26%,-12%
O=C(CNC(=O)c1ccccc1)N/N=C/c1cc(Br)ccc1O,?,7.3µM*,60,16µM*,7.3µM*
O=C(N/N=C/C(Br)=C\c1ccccc1)c1n[nH]c2c1CCC2,0.32µM*,0.23µM*,1,0.56µM*,0.23µM*
COc1cnn(-c2ccccc2)c(=O)c1SCc1ccc(Cl)cc1Cl,2%,29µM*,-51*,-19%,21µM*
Cc1cc(C[n+]2cc(Cl)ccc2N)c2ncccc2c1,-11%,-29%,-76*,-17%,?
CCc1nc2c(OCCOc3ccc(F)cc3)cccn2c1N(C=O)Cc1ccc(OC)cc1,2%,?,-21,0%,?
CC(C)CC(=O)N1CCC(O)(CS(=O)(=O)c2ccc(Cl)c(Cl)c2)CC1,-12%,4%,6,3%,-4%
COc1ccc(OCCC(=O)OCC(=O)NCCc2ccccc2)cc1,12%,12%,-4,18%,-19%
O=C(N/N=C/c1ccccn1)c1cc(-c2ccc(Cl)cc2)nc2ccccc12,-6%,3.3µM*,-102*,-7%,8.2µM*
CCCc1cnc2c(c1SCC(=O)Nc1ccc(C)c(Cl)c1)c(=O)n(C)c(=O)n2C,.,18µM*,.,.,?
CC(C(=O)Nc1ccon1)N1C(=O)c2ccccc2S1(=O)=O (configuration not stated),10%,-6%,11,7%,-5%
CC(C)Oc1ccc(S(=O)(=O)N2CCOCC2)cc1NC(=O)C(C)Oc1ccc(F)cc1 (configuration not stated),6%,?,-17,0%,?
Cn1cnnc1SCC(=O)N1CCC(Cc2ccccc2)CC1,-5%,?,-1,-6%,18µM*
CC(C)c1ccc(C(CC(=O)O)N2Cc3ccccc3C2=O)cc1 (configuration not stated),-3%,-13%,0,0%,-17%
CC(C)CCSc1nnc(Cn2c(=O)sc3ccccc32)n1C,9%,?,22,-3%,?
CCCOc1ccc(C(=O)Nc2nc(C)c(Cc3ccc4c(c3)OCO4)s2)cc1,-14%,?,20,?,7.3µM*
NC(C(=O)O)c1cc(O)cc(O)c1 (configuration not stated),.,-3%,.,.,2%
COc1ccc(C(=O)N2CCCCC2CCN2CCCCC2)cc1 (configuration not stated),.,-6%,.,.,1%
CCOc1ccccc1NC(=O)c1cnc(N2CCOCC2)c2ccccc12,.,21µM*,.,.,18µM*
Cc1ccc(NCc2nnc3n2CCCCC3)cc1,20%,-16%,-14,0%,1%
